# Reference: PubChem BioAssay (NCI)
# The panel holds about 83,000 compounds, 20% with a hit somewhere; the sample as a whole holds those more often.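 The test compound was applied at a single concentration to cells in 96-well plates for 48 hours, and percent growth was recorded.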 A number with no mark means an inactive call. Activity calls are given as the source filed them. Rule for the calls: active = growth percent below 10; inactive = the rest.
# Columns and labels:
# Assay in all cases: NCI-60 one-dose screen, 48 h (100 = growth as untreated, 0 = no growth, -100 = all killed)
# Conditions in all cases: 10 µM
# HT29 colon = system: HT29 colon
# SNB-75 CNS = system: SNB-75 CNS
# SNB-19 CNS = system: SNB-19 CNS
# U251 CNS = system: U251 CNS
# PC-3 prostate = system: PC-3 prostate
# SK-MEL-5 melanoma = system: SK-MEL-5 melanoma
# UACC-62 melanoma = system: UACC-62 melanoma
# LOX IMVI melanoma = system: LOX IMVI melanoma
# SK-MEL-28 melanoma = system: SK-MEL-28 melanoma
# SK-MEL-2 melanoma = system: SK-MEL-2 melanoma
# EKVX NSCLC = system: EKVX NSCLC
# SN12C renal = system: SN12C renal
# UO-31 renal = system: UO-31 renal
# TK-10 renal = system: TK-10 renal
# ACHN renal = system: ACHN renal
# CAKI-1 renal = system: CAKI-1 renal
# A498 renal = system: A498 renal
# CCRF-CEM leukemia = system: CCRF-CEM leukemia
# MOLT-4 leukemia = system: MOLT-4 leukemia
# SR leukemia = system: SR leukemia
Compound,growth (HT29 colon),growth (SNB-75 CNS),growth (SNB-19 CNS),growth (U251 CNS),growth (PC-3 prostate),growth (SK-MEL-5 melanoma),growth (UACC-62 melanoma),growth (LOX IMVI melanoma),growth (SK-MEL-28 melanoma),growth (SK-MEL-2 melanoma),growth (EKVX NSCLC),growth (SN12C renal),growth (UO-31 renal),growth (TK-10 renal),growth (ACHN renal),growth (CAKI-1 renal),growth (A498 renal),growth (CCRF-CEM leukemia),growth (MOLT-4 leukemia),growth (SR leukemia)
COc1cc(NC(=O)CSc2nc3ccccc3c(=O)n2CCc2ccccc2)cc(OC)c1OC,15.4%,-26.7% (active),27%,-12.5% (active),41.8%,-41.9% (active),25.3%,30.6%,37.5%,-2.19% (active),65.3%,25.9%,-63.2% (active),-2.38% (active),-41.6% (active),45.4%,,,,
CCN(CC)CCOc1nc2cc(OC)c(OC)cc2c2c1-c1ccc(OC)cc1C2=O,40.4%,56.5%,73.4%,60%,81.8%,91%,78.9%,30.4%,112%,74.2%,98.6%,80.7%,47.7%,105%,56%,35.7%,96.6%,22.4%,9.28% (active),-29.6% (active)
COc1cc(-c2nnc(-c3c(-c4ccc(F)cc4)nc4ccccn34)o2)cc(OC)c1OC,84.3%,2.43% (active),78.4%,59.5%,90.7%,63.3%,89.9%,69.7%,87.5%,106%,97%,68.2%,62.9%,89.7%,51.8%,91.3%,62.7%,89.1%,89.6%,25.3%
c1ccc2c(c1)oc1c3c(ccc12)NCCC3,95.1%,97.1%,108%,90.7%,91.5%,94.1%,84.2%,96.6%,107%,97.5%,59.5%,87.4%,65.9%,135%,101%,97.4%,77.3%,96%,97.5%,
Nc1ccn(C2CC(O)C(CO)O2)c(=O)n1 (stereo not given),110%,97.5%,99.7%,105%,99.4%,105%,100%,104%,120%,87.8%,102%,108%,96.4%,148%,104%,99.4%,124%,116%,104%,92.7%
COc1ccc(NC(=O)Cc2nc3nc4sc(C)c(C)c4c(=O)n3[nH]2)cc1,94.1%,101%,105%,91.2%,95.9%,86.7%,107%,89.7%,115%,103%,93.1%,106%,83.1%,115%,107%,98%,122%,90.4%,99.4%,99.1%
COc1ccc2c(c1)C(=O)c1c-2c(OCCN(C)C)nc2cc(OC)c(OC)cc12,30.1%,51.7%,57.1%,50.5%,69.2%,89.7%,83.1%,-36.6% (active),112%,54.3%,93.9%,51.9%,46.8%,64.2%,38.3%,81%,102%,28.2%,11.6%,1.83% (active)
Nc1nccc(Nc2ccccc2)n1,121%,90.9%,116%,104%,102%,107%,105%,109%,116%,117%,107%,119%,94.7%,122%,100%,118%,97.3%,89.8%,96.3%,102%
